A selection: hits, their analogues and other compounds. The true share with any hit is near 1.4%.
FXIIa mix inh – factor XIIa (human) inhibition, mixture screen | P00748 | purified FXIIa, fluorogenic substrate, pooled mixtures | inhibition, % at 5 µM | 62,000 compounds, 0.2% hits | AID 684;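 further: 0% = enzyme without compound and 100% = no enzyme blank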
Target sequence (P00748 20-372 limits assumed): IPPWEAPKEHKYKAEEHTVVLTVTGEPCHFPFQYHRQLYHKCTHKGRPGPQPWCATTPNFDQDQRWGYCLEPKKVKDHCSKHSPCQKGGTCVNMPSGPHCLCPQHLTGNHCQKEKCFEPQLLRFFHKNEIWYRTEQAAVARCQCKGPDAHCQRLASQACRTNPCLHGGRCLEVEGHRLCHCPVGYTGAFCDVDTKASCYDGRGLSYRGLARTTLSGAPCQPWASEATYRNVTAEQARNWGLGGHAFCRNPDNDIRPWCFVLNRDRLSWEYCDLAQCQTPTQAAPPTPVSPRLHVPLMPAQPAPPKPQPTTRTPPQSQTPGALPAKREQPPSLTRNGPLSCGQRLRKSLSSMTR
Target sequence (P00748 373-615 limits assumed): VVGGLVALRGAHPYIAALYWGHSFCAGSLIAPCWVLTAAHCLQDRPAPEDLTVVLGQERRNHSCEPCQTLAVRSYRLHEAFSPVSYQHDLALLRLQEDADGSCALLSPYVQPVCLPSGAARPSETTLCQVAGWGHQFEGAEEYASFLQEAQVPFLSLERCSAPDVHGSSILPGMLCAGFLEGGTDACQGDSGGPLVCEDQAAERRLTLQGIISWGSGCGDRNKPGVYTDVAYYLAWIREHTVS
C1s block – human complement C1s inhibition; 62,000 compounds, 0.16% hits; AID 538; purified C1s, fluorogenic AMC substrate, pooled mixtures; mean inhibition % of two 10-compound mixtures (stronger effect = higher value), % at 5 µM (by protocol);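 active means inhibition above 20% in each of the two 10-compound mixture wells holding the compound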;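 further: 0% = enzyme wells lacking compound mixture and 100% = no-enzyme blank wells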
Cathepsin G inh – cathepsin G (human) inhibition | purified enzyme, AMC-tetrapeptide fluorescence, pooled mixtures | inhibition, % at 5 µM (by protocol) | 62,000 compounds, 0.2% hits | AID 581;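 active means inhibition above 20% in each of the two mixture wells holding the compound; inactive means inhibition of 20% or less in either well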;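 further: 0% = enzyme control without mixture and 100% = blank lacking enzyme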
FXIa inh mix – factor XIa (human) inhibition, mixture screen | P03951 | purified FXIa, fluorogenic substrate, pooled mixtures | inhibition, % at 5 µM | 62,000 compounds, 0.19% hits | AID 680;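 further: each value is inhibition by a whole ten-compound pool holding the compound; 0% = enzyme with no mixture and 100% = wells lacking enzyme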
HePTP inh – blocks human HePTP tyrosine phosphatase. P35236. recombinant HePTP phosphatase activity, OD absorbance. inhibition, % at 20 µM. 110,000 compounds, 0.64% hits. AID 521; in the data active means inhibition above about 50%;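 further: plate controls were vehicle for no effect and reference inhibitor for full effect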
PLAP activator – human PLAP activation | purified PLAP enzyme, luminescent substrate read-out; stronger effect = higher value | activation fold at 20 µM | 96,000 compounds, 1.2% hits; in the data active means activation fold above about 2
* marks the source's active call; other numbers are inactive results. Unless noted, no stated cut-off is given here; in the data, active means inhibition above about 20% (passing the limit was not always enough); inactive means the rest.

For O=C(c1ccc(Br)o1)N1CCN(c2ccc(F)cc2)CC1 the results were FXIIa mix inh -2, C1s block -16, Cathepsin G inh 9, FXIa inh mix -2, HePTP inh 6 and PLAP activator 0.7.
`COc1ccccc1/C=N/N=C1/NC(=O)C(Cc2ccc(C)cc2)S1` (centres undefined) gave HePTP inh 8.
CCOC(=O)c1sc(NC(=O)C(CC)Sc2nnc3c4ccccc4n(C(C)C)c3n2)nc1C (centres undefined) was read as PLAP activator 1.6.
COc1ccccc1NC(=O)CCC1CCCC1 was read as HePTP inh 2.
O=C(c1cccs1)c1coc2ccc(O)c(CN(CCO)CCO)c12 was read as PLAP activator 2.4*.
Screening CCOc1ccc(-c2n[nH]c(C)c2Oc2ccc(OC)cc2)c(O)c1 returned FXIIa mix inh 3, C1s block -22, Cathepsin G inh -11, FXIa inh mix -8 and HePTP inh -2.
Screening Nc1nc(SCC(=O)C23CC4CC(CC(C4)C2)C3)n[nH]1 returned FXIIa mix inh 3, C1s block -17, Cathepsin G inh 1, FXIa inh mix 2, HePTP inh 4 and PLAP activator 2.1*.
For CS(=O)(=O)N(CC(=O)Nc1cccc2ccccc12)c1ccc(Oc2ccccc2)cc1 the results were HePTP inh -5.
`O=C1C2CC=CCC2C(=O)N1c1ncn[nH]1` (centres undefined) gave PLAP activator 2.6*.
O=C(Cc1cnn(-c2ccccc2)c1)c1ccc(O)c(O)c1O was read as PLAP activator 2*.
`CCCn1c(Cc2ccccc2)n[nH]c1=S` gave PLAP activator 0.9.
Screening O=C(O)c1cc(N2C(=O)c3ccc(Oc4ccc5c(c4)C(=O)N(c4ccc(O)c(C(=O)O)c4)C5=O)cc3C2=O)ccc1O returned HePTP inh 8.
For COc1ccc(C)cc1NC(=O)c1ccccc1I the results were HePTP inh -3.
Cc1ccc(OCCSc2ncnc3nc[nH]c23)cc1 was read as HePTP inh 3 and PLAP activator 2.4*.
For NC(=O)C1CCN(CC(=O)N2c3ccccc3CCc3ccccc32)CC1 the results were FXIIa mix inh 30*, C1s block 12, Cathepsin G inh 11, FXIa inh mix 7, HePTP inh 10 and PLAP activator 1.7.
Screening CCOC(=O)C1C(=O)NC(SC)=C(C#N)C1c1ccccc1[N+](=O)[O-] (centres undefined) returned HePTP inh 3.
Screening O=C(NCc1ccc(Cl)cc1Cl)C(=O)NC1CCCC1 returned HePTP inh 61*.
`Cc1csc(CCc2nc(C)cs2)n1` gave FXIIa mix inh 22*, C1s block 2, Cathepsin G inh 10, FXIa inh mix -1, HePTP inh -3 and PLAP activator 0.9.
`COc1ccc(-c2cc(N)n(S(=O)(=O)c3c(F)c(F)c(F)c(F)c3F)n2)cc1OC` gave FXIIa mix inh 5, C1s block -26, Cathepsin G inh -1, FXIa inh mix 7, HePTP inh 7 and PLAP activator 1.1.
`COC(=O)C1=C(C)N(C)C(=O)/C1=C\c1ccc(Br)cc1` gave HePTP inh 9.
Cc1ccccc1OCc1nc2ccc(S(=O)(=O)N3CCOCC3)cc2[nH]1 was read as PLAP activator 1.8.
Screening NC(N)=NS(=O)(=O)c1ccc(NS(=O)(=O)c2ccc3ccccc3c2)cc1 returned HePTP inh 4.
O=C(Nc1ccc(Nc2ccccc2)cc1)c1cccc([N+](=O)[O-])c1 was read as HePTP inh -12.
Screening Cc1ccc(N2CC(C(=O)Oc3cccc(N4C(=O)CCC4=O)c3)CC2=O)cc1 (centres undefined) returned FXIIa mix inh 4, C1s block 2, Cathepsin G inh 2, FXIa inh mix 9, HePTP inh 2 and PLAP activator 1.1.
Screening CCc1ccccc1N1C(=O)C2C(c3ccccc3Cl)OC3(C(=O)c4ccccc4C3=O)C2C1=O (centres undefined) returned HePTP inh 104*.
For CC(=O)NC1=NC(=O)/C(=C\c2cccc([N+](=O)[O-])c2)S1 the results were HePTP inh -3.
CN1CCN(Cc2cc(COCc3ccccc3)c3cccnc3c2O)CC1 was read as FXIIa mix inh 17, C1s block 0, Cathepsin G inh -1, FXIa inh mix 6, HePTP inh 11 and PLAP activator 2.2*.
`O=C(CN1C(=O)C2C3C=CC(C3)C2C1=O)Nc1nc(SCc2ccc(Cl)cc2)n[nH]1` (centres undefined) gave FXIIa mix inh 1, C1s block -5, Cathepsin G inh -2, FXIa inh mix 9, HePTP inh 5 and PLAP activator 2.3*.
`COc1cccc(/C=N/NC(=O)CSc2nnc(C)n2-c2ccccc2)c1O` gave PLAP activator 2.1*.
CC(C)C(CC(=O)N1CCCCC1)C1CCOC(C)(C)C1 (centres undefined) was read as FXIIa mix inh 16, C1s block -11, Cathepsin G inh 28*, FXIa inh mix 19 and HePTP inh -3.
For O=C(Nc1ccccc1C(=O)O)c1ccc2c(c1)C(=O)N(C1CCCCC1)C2=O the results were HePTP inh 101*.
CCOC(=O)C/C(C)=N\NS(=O)(=O)c1ccc(Oc2ccc([N+](=O)[O-])cc2)cc1 was read as HePTP inh 6.
Screening CCCOC(=O)Nc1nc2ccccc2o1 returned FXIIa mix inh 4, C1s block 4, Cathepsin G inh 7, FXIa inh mix -1, HePTP inh 2 and PLAP activator 1.9.
Screening COc1ccccc1CNc1ncnc2nc[nH]c12 returned FXIIa mix inh 3, C1s block 12, Cathepsin G inh 6, FXIa inh mix 10, HePTP inh -3 and PLAP activator 2.1*.
Screening CCN(CC(=O)Nc1ccc(N2CCOCC2)cc1)Cc1nc2ccccc2c(=O)[nH]1 returned PLAP activator 2.1*.
Screening Cc1ccc(S(=O)(=O)NCc2nnc(NC(=O)c3ccc(Br)cc3)s2)cc1 returned HePTP inh 58*.
Screening CC(=O)Nc1ccc(NC(=O)C(C)n2nc([N+](=O)[O-])c(Br)c2C)cc1 (centres undefined) returned PLAP activator 1.1.
Cc1cc(NC(=O)CSc2nnc3c4ccccc4n(C)c3n2)no1 was read as HePTP inh 9.
COc1cc(C2c3c(-c4cc(C)cc(C)c4O)n[nH]c3C(=O)N2CCCO)cc(OC)c1OC (centres undefined) was read as FXIIa mix inh -1, C1s block -2, Cathepsin G inh 8, FXIa inh mix -3, HePTP inh -2 and PLAP activator 2.1*.
CCOC(=O)c1c(NC(=O)CNCCO)sc(C)c1C was read as FXIIa mix inh -4, C1s block 14, Cathepsin G inh 13, FXIa inh mix 6, HePTP inh 4 and PLAP activator 1.9.
For Cc1nc(N2N=C3/C(=C/c4ccc(F)cc4)CCCC3C2c2ccc(F)cc2)sc1C(=O)N(C)C (centres undefined) the results were PLAP activator 2*.
Screening CC(C)Oc1cccc(-c2cc(C(=O)O)c3ccccc3n2)c1 returned HePTP inh 8.

Screening data (PubChem BioAssay)
